Data on 71 compounds can be found in PubChem BioAssay AID623868 (Vanderbilt High Throughput Screening Facility, 2012).

The campaign covered roughly 2,100 compounds. About 760 (36%) were called active. Only a sample is shown. Values without a mark were called inactive.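 How the source made its calls: active means thallium-flux fluorescence traces judged by eye to show enhanced or reduced glutamate response, manual score 1 or -1, so both directions (some results past the limit were not filed as active); inactive means the rest, including fluorescent or raised-baseline compounds.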

This experiment is described as follows: non-GIRK thallium flux modulation in mGlu8 cells, confirmation, counter-screen for GIRK activator project, cell-based, HEK-293 rmGlu8, no GIRK (AID 623868).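 Further: extra codes mark interference with 3 for fluorescent and 4 for baseline rise.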 The conditions noted are these: thallium flux fluorescence, at 10 µM, actives lie on both sides, codes: 1 enhancer, -1 blocker, 0 none, thallium stimulus containing EC20 glutamate.
For the compound `Cn1c(-c2ccc(-c3ccccc3)cc2)c[nH]c1=S`, the manual score was 0. With `Cc1ccccc1OCC(=O)N/N=C/c1cccn1C` the figure was 0. With `Cc1nn(-c2ccccc2)c(OC(=O)c2cccs2)c1S(=O)(=O)c1ccccc1` the figure was 0; with `CCCSc1nnc(Nc2ccccc2C)s1`, 0.

In the case of `S=C(Nc1ccc(Cl)cc1)c1nc2ccccc2[nH]1`, the manual score was 1 (active). With `CC(C)(C)NC(=O)C(=O)NNC(=O)COc1ccc(Br)cc1` the figure was 1 (active). With `COc1ccc(C2CC(c3ccc(Cl)c(Cl)c3)Nc3nc(N)nn32)cc1` (stereo unspecified) the figure was 0. With `CCCOc1ccc(C(=O)NNC(=S)NC(=O)CC)cc1` the figure was 1 (active); with `CCOC(=O)Cn1c(=O)oc2cc(S(=O)(=O)NCCCc3ccccc3)ccc21`, 0; with `COc1ccc(CNC(=O)C(C#N)c2nc3ccccc3nc2N2CCCC2)cc1` (stereo unspecified), 3.

In the case of `CN(Cc1ccccc1)C(=S)NC(=O)C1CCCCC1`, the manual score was 1 (active). The same measure for `O=C(NC(=S)Nc1ccc(N2CCCCC2)cc1)c1ccco1`: 1 (active). Turning to `O=C(N/N=C/c1ccc([N+](=O)[O-])s1)c1cccc(Br)c1`, the manual score is 0.5. With `Oc1[nH]c2ccccc2c1N=NC(=S)NCCc1ccccc1`, the manual score is 1 (active). The same measure for `COC(=O)[C@H](CC(C)C)NC(=O)Nc1ccc2c(c1)OCCO2`: 0. As for `Cc1[nH]n(-c2ccc(Cl)cc2)c(=O)c1/C=N/c1nnc(-c2ccccc2)s1`, the manual score is 1 (active).

As to `CC(=O)c1cccc(NC(=S)NC(=O)c2cccc(C)c2)c1`, the manual score was 0.5. Regarding `COC(=O)C(C)Sc1nc2c(c(=O)n(C)c(=O)n2C)n1Cc1cccc(C)c1` (stereo unspecified), the manual score is 0. With `O=C(Nn1cnnc1)c1cc2cc(Br)ccc2oc1=O` the figure was 0; with `O=c1c2cc(Cl)ccc2[nH]c(=S)n1Cc1ccco1`, 1 (active); with `CCOC(=O)C1=C(C)N=C2SCCC(=O)N2C1c1sccc1C` (stereo unspecified), -1 (active). With `CCOC(=O)C(CC)Sc1nnc(COc2ccc(C)cc2)n1-c1ccccc1` (stereo unspecified) the figure was 3; with `O=C(OCCN1C(=O)c2cccc3c(N4CCOCC4)ccc(c23)C1=O)c1cccc(Cl)c1`, 3. With `Cc1ccc(C2C3=C(NCCN=C3c3ccccc3)C(=O)N2c2ccccc2)cc1` (stereo unspecified) the figure was 0. On to `C/C(=N\NC(=O)c1ccccc1)c1nc2ccccc2n1C`, for which the manual score was 0. As for `CCCCn1c(-c2csc(C(C)C)c2)n[nH]c1=S`, the manual score was 1 (active).

In the case of `Cc1sc2nc(CN3CCCC3)nc(N3CCN(S(=O)(=O)c4cccs4)CC3)c2c1C`, the manual score is 0.

Consider `COc1ccccc1NC(=O)COc1ccc(Br)cc1CO`, for which the manual score was 0. With `O=C(NC(=S)Nc1ccc(N2CCCCC2)c(Cl)c1)c1cccs1` the figure was 1 (active); with `CN=C1SC(C(=O)O)CC(=O)N1C` (stereo unspecified), 0.

On to `CN1CCN(S(=O)(=O)c2cccc(S(=O)(=O)c3cccc(S(=O)(=O)N4CCN(C)CC4)c3)c2)CC1`, for which the manual score was 0. With `Fc1cccc2sc(Nc3nnc(-c4ccco4)o3)nc12` the figure was 1 (active); with `Cc1ccc(-n2nc(-c3cccs3)cc2C(=O)NCC2CCCO2)c(C)c1` (stereo unspecified), -0.5; with `OC(CNCC1CCCO1)Cn1c2ccc(Br)cc2c2cc(Br)ccc21` (stereo unspecified), 0. Take `COCCNC(=O)CCCCCn1c(=S)[nH]c2ccccc2c1=O`: the manual score was 0. With `COC(=O)C(C)N(C(=O)c1cccc2ccccc12)c1c(C)cccc1C` (stereo unspecified), the manual score is -1 (active).

Turning to `Cc1ccc(-c2[nH]nc3c2C(c2ccoc2)C(C#N)=C(N)O3)cc1C` (stereo unspecified), the manual score is 0.

On to `CSc1ccc(S(=O)(=O)NCc2ccccc2Cl)cc1`, for which the manual score was 0. The same measure for `COC(=O)c1c(NC(=S)NC(=O)c2ccco2)sc2c1CCCC2`: 0; for `O=C(O)c1ccccc1C(=O)Nc1ccc(-c2csc(-c3ccccc3)n2)cc1`: 0; for `CCCCn1nc(C(=O)N2CCc3ccccc32)c2ccccc2c1=O`: 0.

Take `Cc1cc(C(=O)N2CCN(CCc3ccccc3)CC2)no1`: the manual score is 0. The same measure for `CC(C)N(C(=O)CN(C#N)c1nc(N(C)C)nc(N(C)C)n1)c1ccccc1`: 0; for `COc1ccc(C(=O)NC(=S)NNC(=O)CCc2ccccc2)cc1`: 1 (active); for `COC(=O)c1c(NS(=O)(=O)c2cccs2)sc2c1CCCC2`: 1 (active). With `COc1ccc(C(=O)Nc2ccccc2)cc1S(=O)(=O)Nc1cc(C)on1` the figure was 0; with `CCn1c(=O)cc(OCC(=O)Nc2cccc(C)n2)c2ccccc21`, 0. The same measure for `COc1ccc2cc(C(=O)NCC(=O)O)sc(=O)c2c1OC`: 0. `Cc1nc(SC2CCOC2=O)c2c(C)c(C)sc2n1` (stereo unspecified): the manual score is 1 (active).

Turning to `CC(=O)C1=C(C)NC(SCc2ccc(C#N)cc2)=C(C#N)C1c1ccco1` (stereo unspecified), the manual score is 0. `O=C(COc1ccccc1)NC(=S)N1CCc2ccccc21`: the manual score is 1 (active). On to `O=C(c1cnn2c(C(F)(F)F)cc(-c3cccs3)nc12)N1CCN(Cc2ccccc2)CC1`, for which the manual score was 0.

Turning to `Oc1c(C=NCc2ccncc2)sc2ccccc12`, the manual score is 0.

For the compound `COC(=O)c1ccc(NS(=O)(=O)c2ccc(SC)cc2)cc1`, the manual score is 0. The same measure for `O=C(COc1ccc(Cl)cc1Cl)NNC(=S)Nc1ccc(F)cc1`: 1 (active).

As for `CC(C)n1c(-c2ccc(C(C)(C)C)cc2)n[nH]c1=S`, the manual score is 1 (active). Consider `CCc1c(C)nc(SCC(=O)N2CCc3ccccc32)[nH]c1=O`, for which the manual score was 0. The same measure for `CN(C)S(=O)(=O)c1cccc(NC(=S)Nc2ccc(Cl)cc2Cl)c1`: 1 (active); for `CCOc1ccccc1N1CCN(S(=O)(=O)c2cccs2)CC1`: 0.

With `Cc1cccc(NC(=S)NC(=O)c2ccco2)n1`, the manual score was 1 (active). As for `CC(=O)c1c(C)[nH]c(C(=O)CSc2ncnc3sc(-c4ccccc4)cc23)c1C`, the manual score is 1 (active). For the compound `Cc1ccc(-c2n[nH]c(=S)n2/N=C/c2ccc(C)s2)cc1`, the manual score is 1 (active). On to `S=C(NCCc1ccccc1)Nc1ccc(Cl)cc1Cl`, for which the manual score was 0.

Consider `COc1ccccc1N=Cc1nc(-c2ccccc2)oc1OC(C)=O`, for which the manual score is -1 (active). With `CCOC(=O)N/N=C/c1c(C)nn(-c2ccccc2Cl)c1Cl` the figure was 0. With `O=C(COc1ccccc1F)NC1CCN(Cc2ccccc2)CC1` the figure was 0.

On to `CCN(CC)S(=O)(=O)c1csc(C(=O)NCc2ccccc2)c1`, for which the manual score was 0. With `O=C(Nc1nnc(-c2cccs2)o1)c1cccc(C(F)(F)F)c1` the figure was 1 (active); with `O=C1OC2(CCCCC2)OC(=O)C1=CNc1nc2ccccc2s1`, 1 (active). As to `Cc1ccccc1/C=c1\s/c(=C\C(=O)C(C)(C)C)[nH]c1=O`, the manual score was 0.5.

As for `CC(C)Oc1ccccc1C1Nc2ccccc2C(=O)N1c1ccc2c(c1)OCCO2` (stereo unspecified), the manual score was 0.
